The record followed here is PubChem BioAssay (NCATS).

“And” between values parts separate entries of the source, which are not always exact repeats. Equal entries are not always repeated. Values without a mark were called inactive. Results filed as inconclusive are left out. The source made the active and inactive calls. Unless noted, calls follow the shape of the dose curve; as a rule, active = well fitted curve in the direction sought with a large enough effect; inconclusive = small, poorly fitted or top-dose-only effect, or another doubt; inactive = no such curve, though single readings can be large; an effect the other way counts as inactive or inconclusive. Where only a bound is given, the exact number is not on record here.

Assay [1] in a line: qHTS Assay for Identification of Small Molecule Agonists for Hypoxia Response Element Signaling Pathway (AID 914; active = well fitted activation curve with a large enough effect in the signal ratio, with a control signal flat, not every such curve was filed as active; the % refers to the signal ratio; also: potency is read from the fitted curve at half-maximal effect; as to activation: % of control where 0% means no effect). As to conditions: ME-180 (cervical carcinoma) HRE-bla reporter, beta-lactamase ratio, CoCl2, 17 h; activation: active compounds read high. The method, boiled down:
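AC50 values come from titration-series %Activity, taken as the 460/530nm ratio of CCF4 fluorescence (excitation 405nm). CellSensor HRE-bla ME-180 cells were treated 17 hours at 37 C with compound plus an EC50 level of CoCl2.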
On the technique in general: Quantitative high-throughput screening tests each substance at several concentrations.

Assay [2] deals with Glutathione peroxidase 1 (Homo sapiens) (UniProt P07203). Nature of the assay: Primary qHTS Assay for Inhibitors of Recombinant Selenoprotein Glutathione Peroxidase 1 (GPX1) (AID 1845191). Also: nearly all actives have a fitted effect of over 65% in size. An outline of the steps: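 GPX1 10 nM, GR 100 nM, GSH 1 mM, NADPH 0.5 mM, CHP 0.5 mM (final). 30-min cpd preincubation, RT. Ex340/Em450 read t=0, t=15 min.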
Sequence of Glutathione peroxidase 1 (Homo sapiens) (P07203 whole entry, looked up): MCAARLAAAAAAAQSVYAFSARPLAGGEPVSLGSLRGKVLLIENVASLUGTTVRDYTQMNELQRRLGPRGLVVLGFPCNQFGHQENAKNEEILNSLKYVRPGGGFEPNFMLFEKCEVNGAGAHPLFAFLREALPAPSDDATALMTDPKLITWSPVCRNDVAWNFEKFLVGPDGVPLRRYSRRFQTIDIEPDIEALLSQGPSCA
Assay [3] addresses Phospholipid hydroperoxide glutathione peroxidase GPX4 (Homo sapiens) (UniProt P36969). Nature of the assay: Primary qHTS Assay for Inhibitors of Recombinant Selenoprotein Glutathione Peroxidase 4 (GPX4) (AID 1845192). Also: nearly all actives have a fitted effect of over 65% in size. Also: potency is read from the fitted curve at half-maximal effect. An outline of the steps:
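qHTS, GR-coupled: GPX4 200 nM + cpd 30 min RT → GSH 1 mM, NADPH 0.5 mM, GR 100 nM → CHP 0.5 mM start; fluor 340/450 at t0 and t15 min; no-enzyme wells as control.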

A short description of assay [4]: Cell Viability - Jurkat (AID 426;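 active = dose-dependent loss of cell ATP signal giving a full or clear fitted curve, ranked by lower potency value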; also: potency is read from the fitted curve at half-maximal effect). To be noted: qHTS. An outline of the steps:
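Cytotoxicity was scored as loss of cellular ATP, measured by luciferase-based luminescence, in Jurkat clone E6-1 cells after 40 h compound treatment; tamoxifen and doxorubicin served as positive controls.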

A short description of assay [5]: Cell Viability - Hek293 (AID 427;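 active = compounds whose dose-response curve shows a full or clear partial loss of cell viability, called from curve shape rather than a numeric limit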;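 also: potency is read from the fitted curve at half-maximal effect; cells exposed to compound for 40 hours at 37 °C before reading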). To be noted: qHTS. An outline of the steps: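 AC50 values derive from Hill-modelled concentration-response of ATP-based luminescence, normalized between DMSO-only and 100 uM tamoxifen controls. Cells were exposed in complete culture medium for 40 hr at 37 °C before detection.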
Assay [6] can be described thus: Cell Viability - HepG2 (AID 433; calls by dose curve;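 also: potency is read from the fitted curve at half-maximal effect; potency for ATP loss meaning cytotoxicity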). As to conditions: qHTS. The method, boiled down: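 HepG2 cells, 1500 per well, treated 40 hr at 37 °C in complete medium; viability from intracellular ATP by CellTiter-Glo luminescence. Normalized to DMSO and 100 uM tamoxifen; AC50 from Hill fit of qHTS concentration-response.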
The nature of assay [7]: Cell Viability - SK-N-SH (AID 435; calls by dose curve;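 also: potency is read from the fitted curve at half-maximal effect; compound exposure lasted 40 h at 37 °C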). As to conditions: SK-N-SH neuroblastoma cell viability qHTS. An outline of the steps: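 SK-N-SH neuroblastoma cells (1500/well) treated 40 h at 37 °C in complete medium; viability read as cellular ATP by CellTiter-Glo luminescence. Normalized to DMSO and 100 uM tamoxifen; AC50 from Hill fits of qHTS concentration-response.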
Assay [8] is described as follows: Cell Viability - N2a (AID 540).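 Also: plate controls were DMSO alone for no effect and tamoxifen control for full effect; nearly all actives have a fitted effect of over 45% in size.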 As to conditions: N2a mouse neuroblastoma cell viability; activity change, negative = cytotoxicity: at 92.2 µM (top of the series). An outline of the steps: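 In this qHTS cytotoxicity screen, ATP-dependent luciferase luminescence reports viable N2a cells after a 40 hr compound exposure in complete culture medium. Potencies are AC50 values from standard Hill equation fits.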

Assay [9] is described as follows: Cell Viability - Renal Proximal Tubule (AID 545).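 Also: 0% = DMSO only and -100% = 100 µM tamoxifen; nearly all actives have a fitted effect of over 40% in size.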 To be noted: renal proximal tubule cells viability, primary cells of rat origin; at 91.7 µM (top of the series). An outline of the steps:
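Rat renal proximal tubule primary cells, 1000/well, exposed to compounds for 40 hr at 37 °C in complete medium; cellular ATP read by CellTiter-Glo luminescence. AC50 from concentration-response fitted with standard Hill equation.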

Assay [10] is described as follows: Cell Viability - Mesenchymal (AID 546).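 Also: cells exposed to compound for 40 hours before reading; 0% = DMSO only and -100% = 100 µM tamoxifen.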 To be noted: mesenchymal cells viability, qHTS; activity change, negative = cytotoxicity: at 91.7 µM (top of the series). The method, boiled down:
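In this qHTS cytotoxicity format, glomerulus-derived human mesenchymal kidney cells received compound for 40 hr, then luciferase-based ATP quantitation. Concentration-response data were fitted with the Hill equation.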

Assay [11] in a line: Cellular Toxicity (caspase-3) HepG2 (AID 654).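 Also: cells exposed to compound for 16 hours before reading; 0% = DMSO alone and 100% = caspase signal from 100 µM tamoxifen.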 An outline of the steps: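 Concentration-response AC50 values reflect caspase-3/7 induction in HepG2 cells after 16 hours of compound exposure, quantified by luminescence from liberated aminoluciferin and referenced to 100 uM tamoxifen as full stimulation.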
A short description of assay [12]: qHTS Assay for Identification of Small Molecule Inducers of Hypoxia Response (AID 2120; active = well fitted curve in the direction sought with a large enough effect in the signal ratio, with a control signal flat, not every such curve was filed as active; the % refers to the signal ratio; also: 0% is about no effect). An outline of the steps: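 HRE-bla ME-180, 2500 cells/well, 0.5% dialyzed FBS medium; cpd titration, 17 h 37 degrees C; CCF4 2.5 h RT; Ex 405, Em 460/530 ratio -> %Activity, AC50.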
Assay [13] addresses Vitamin D3 receptor (Homo sapiens) (UniProt P11473). Nature of the assay: qHTS assay for small molecule antagonists of vitamin D receptor signaling (AID 588541; calls by dose curve;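 also: receptor activated by calcitriol during compound treatment; % is scaled to controls: 0 for no effect and ±100 for the full control effect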). The method, boiled down: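 VDR-UAS-bla HEK293T cells (2000/well, 2% charcoal-stripped FBS) were treated with titrated compounds plus 1-alpha,25-dihydroxyvitamin D3 (50 nM or 3 nM final) for 16 h at 37 C. CCF4 beta-lactamase fluorescence was read; Hill fits gave IC50.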

For assay [14] the target is unchanged. The experiment in a line: qHTS assay for small molecule agonists of vitamin D receptor signaling (AID 588543; calls by dose curve;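 also: 0% = DMSO basal and 100% = reference agonist control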). An outline of the steps: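 VDR-UAS-bla HEK293T cells, 2000/well, 2% charcoal-stripped FBS; compound titration 16 h at 37 C; CCF4 beta-lactamase ratio read. Normalized to 50 nM 1-alpha,25-dihydroxyvitamin D3 (100%) and DMSO; Hill fit gives EC50, efficacy.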

The target of assay [15] is Voltage-gated inwardly rectifying potassium channel KCNH2 (Homo sapiens) (UniProt Q12809). The experiment in a line: qHTS Assay for Small Molecule Inhibitors of the Human hERG Channel Activity (AID 588834).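 Also: top concentration of the series differs between compounds; % is scaled to controls: 0 for no effect and ±100 for the full control effect; lower thallium flux fluorescence means stronger hERG block; nearly all actives have a fitted effect of over 50% in size.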 An outline of the steps: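 Thallium serves as surrogate for K+ influx through BacMam-delivered hERG in U2OS cells. Compounds are added for about 10 minutes after dye loading; stimulation buffer then starts flux, monitored kinetically on FDSS.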
Sequence of Voltage-gated inwardly rectifying potassium channel KCNH2 (Homo sapiens) (Q12809 whole entry, looked up): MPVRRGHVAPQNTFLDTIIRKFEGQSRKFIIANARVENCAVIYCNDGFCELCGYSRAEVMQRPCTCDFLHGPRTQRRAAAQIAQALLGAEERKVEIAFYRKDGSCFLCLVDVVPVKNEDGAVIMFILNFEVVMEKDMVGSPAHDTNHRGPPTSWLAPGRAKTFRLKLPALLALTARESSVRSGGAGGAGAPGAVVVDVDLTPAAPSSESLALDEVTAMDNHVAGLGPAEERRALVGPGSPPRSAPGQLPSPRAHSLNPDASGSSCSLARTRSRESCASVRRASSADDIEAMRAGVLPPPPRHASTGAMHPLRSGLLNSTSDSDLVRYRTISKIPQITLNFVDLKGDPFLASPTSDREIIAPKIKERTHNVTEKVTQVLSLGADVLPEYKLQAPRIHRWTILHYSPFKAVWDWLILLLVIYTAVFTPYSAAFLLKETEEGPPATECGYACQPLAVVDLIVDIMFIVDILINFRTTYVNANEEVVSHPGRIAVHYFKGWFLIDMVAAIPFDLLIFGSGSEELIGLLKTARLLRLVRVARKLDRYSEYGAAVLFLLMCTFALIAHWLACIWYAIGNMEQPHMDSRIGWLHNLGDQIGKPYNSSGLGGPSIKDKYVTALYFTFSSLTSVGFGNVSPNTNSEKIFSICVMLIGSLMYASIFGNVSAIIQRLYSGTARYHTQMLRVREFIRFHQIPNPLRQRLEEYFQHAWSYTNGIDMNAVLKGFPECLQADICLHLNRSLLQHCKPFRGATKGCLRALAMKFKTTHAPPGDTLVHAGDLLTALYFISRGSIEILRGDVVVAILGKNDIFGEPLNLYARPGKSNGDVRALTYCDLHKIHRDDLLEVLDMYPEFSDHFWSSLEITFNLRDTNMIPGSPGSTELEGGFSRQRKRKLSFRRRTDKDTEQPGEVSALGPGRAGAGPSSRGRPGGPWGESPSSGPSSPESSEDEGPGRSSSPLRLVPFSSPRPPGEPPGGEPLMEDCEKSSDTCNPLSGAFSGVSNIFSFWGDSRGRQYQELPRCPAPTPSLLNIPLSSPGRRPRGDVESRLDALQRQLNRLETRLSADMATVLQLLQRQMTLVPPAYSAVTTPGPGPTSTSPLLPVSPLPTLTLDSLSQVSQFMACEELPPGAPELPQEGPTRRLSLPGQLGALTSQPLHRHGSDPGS

Assay [16] is described as follows: qHTS assay for small molecule disruptors of the mitochondrial membrane potential - 5 hr assay (AID 651755; calls by dose curve; also: % is scaled to controls: 0 for no effect and ±100 for the full control effect; nearly all actives have a fitted effect of over 40% in size). The method, boiled down:
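Seed HepG2 overnight, add compound, incubate 5 hr at 37C and 5% CO2, stain 30 min with Mito-MPS, then measure monomer (490/535 nm) and aggregate (540/590 nm) fluorescence.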

Assay [17] has as its target Nuclear receptor ROR-gamma (Homo sapiens) (UniProt P51449). The experiment in a line: qHTS assay for small molecule antagonists of the retinoid-related orphan receptor gamma (ROR-gamma) signaling pathway (AID 651802).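 Also: CHO cells with doxycycline-induced ROR-gamma expression; luciferase reporter luminescence driven by ROR response element; % is scaled to controls: 0 for no effect and ±100 for the full control effect; nearly all actives have a fitted effect of over 60% in size.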 The method, boiled down:
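Doxycycline-induced reporter activity in engineered CHO cells (TET-inducible ROR, RORE-LUC) was measured by luminescence after 16hr compound exposure at 37C.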

Assay [18] in a line: qHTS assay for small molecule agonists of the antioxidant response element (ARE) signaling pathway measured by Nrf2-dependant transcriptional activity - cell viability counter screen (AID 720653; active = well fitted curve in the direction sought with a large enough effect in the repeat runs; an effect the other way counts as inactive or inconclusive; also: % is scaled to controls: 0 for no effect and ±100 for the full control effect). To be noted: ARE-bla HepG2 viability, CellTiter-Glo ATP luminescence, 16 h; max response: active compounds read low. The method, boiled down: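 ARE-bla HepG2 cells (2,000/well) rested 5 hrs at 37C/5% CO2, then exposed to compounds in DMSO for 16 hrs. Viability was read in the same wells as intracellular ATP by luminescence, 30 min at room temperature after reagent addition.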

Assay [19] in a line: qHTS assay for cell viability of HEK293 cells (AID 743288). Also: % is scaled to controls: 0 for no effect and ±100 for the full control effect; nearly all actives have a fitted effect of over 50% in size. To be noted: ATP luminescence (CellTiter-Glo), 18 h; max response: active compounds read low. An outline of the steps:
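Steps: plate 2,000 parental HEK293 cells per well; incubate ≥5 h, 37 C; add compounds in DMSO; incubate 18 h, 37 C; add CellTiter-Glo; wait 30 min at room temperature; read luminescence.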

A short description of assay [20]: qHTS assay for cell viability of the p53RE-bla HCT-116 cell line (AID 743292). Also: % is scaled to controls: 0 for no effect and ±100 for the full control effect; nearly all actives have a fitted effect of over 55% in size. An outline of the steps: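 ATP-based luminescent viability (CellTiter-Glo, 30 min RT) after 16 h compound treatment at 37 C of p53RE-bla HCT-116 cells, seeded at 4,000 cells/well and rested 5 h before dosing.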

Sequence of Phospholipid hydroperoxide glutathione peroxidase GPX4 (Homo sapiens) (P36969 whole entry, looked up): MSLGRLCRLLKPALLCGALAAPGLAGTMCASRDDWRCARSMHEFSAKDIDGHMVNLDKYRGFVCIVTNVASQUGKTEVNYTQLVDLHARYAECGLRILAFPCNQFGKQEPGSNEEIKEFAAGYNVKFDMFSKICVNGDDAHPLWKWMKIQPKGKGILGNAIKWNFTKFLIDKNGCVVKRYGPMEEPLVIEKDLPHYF
Sequence of Vitamin D3 receptor (Homo sapiens) (P11473 whole entry, looked up): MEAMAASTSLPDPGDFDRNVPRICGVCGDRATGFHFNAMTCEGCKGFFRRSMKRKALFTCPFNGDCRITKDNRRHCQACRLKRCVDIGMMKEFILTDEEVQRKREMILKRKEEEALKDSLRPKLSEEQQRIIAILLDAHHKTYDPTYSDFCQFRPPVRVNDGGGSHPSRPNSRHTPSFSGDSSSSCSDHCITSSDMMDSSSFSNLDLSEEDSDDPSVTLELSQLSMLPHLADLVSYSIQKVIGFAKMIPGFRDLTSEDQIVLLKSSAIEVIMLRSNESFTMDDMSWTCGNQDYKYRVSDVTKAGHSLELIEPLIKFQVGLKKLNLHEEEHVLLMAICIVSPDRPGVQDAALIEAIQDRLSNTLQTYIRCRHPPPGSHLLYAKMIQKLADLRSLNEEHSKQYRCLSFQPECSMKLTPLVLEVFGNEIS
Sequence of Nuclear receptor ROR-gamma (Homo sapiens) (P51449 whole entry, looked up): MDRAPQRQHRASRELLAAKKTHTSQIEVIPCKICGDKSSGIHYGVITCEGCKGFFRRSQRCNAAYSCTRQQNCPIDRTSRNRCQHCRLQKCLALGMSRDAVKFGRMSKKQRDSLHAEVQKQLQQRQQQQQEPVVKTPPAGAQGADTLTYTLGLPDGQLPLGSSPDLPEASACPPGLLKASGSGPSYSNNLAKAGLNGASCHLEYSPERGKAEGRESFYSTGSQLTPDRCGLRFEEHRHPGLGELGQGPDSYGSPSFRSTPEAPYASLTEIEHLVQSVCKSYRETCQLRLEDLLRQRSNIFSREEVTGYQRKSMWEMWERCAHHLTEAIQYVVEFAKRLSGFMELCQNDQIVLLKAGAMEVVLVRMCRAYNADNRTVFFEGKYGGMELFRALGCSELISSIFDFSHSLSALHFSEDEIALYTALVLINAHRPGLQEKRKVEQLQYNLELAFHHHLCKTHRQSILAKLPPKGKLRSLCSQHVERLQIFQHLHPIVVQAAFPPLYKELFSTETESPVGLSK

For the compound `COCCn1c(=O)c(-c2cc(F)cc(F)c2)nc2cnc(N3CCN(C)CC3)nc21`, the Potency in [1] is 3.16 µM (active).

Take `COc1cccc(Nc2ncc3ncc(=O)n(Cc4ccc(F)cc4)c3n2)c1`: the activation in assay [1] is -20.2%.

With `COc1cccc(-c2nc(NCc3cccnc3)c3ccccc3n2)c1`, in assay [1], the activation was -25.6%.

Take `O=c1c(-c2ccccc2)nc2cnc(N3CCOCC3)nc2n1CCc1ccccc1`: the Potency in assay [1] is 3.16 µM (active).

`N#CCCn1c(=O)c(-c2ccc(Cl)cc2)nc2cnc(N3CCOCC3)nc21`: in assay [1], the activation was 22.6%.

On to `COc1ccc(-n2c(=O)c(CCc3ccccc3)nc3cnc(OC)nc32)cc1`, for which the activation in [1] is -18.9%.

Consider `CCCCCC/C=C\CCCCCCCC(=O)O`, for which the Potency result in assay [2] was “inactive”. For the same compound, the Potency in assay [3] was 14.1 µM (active).

Turning to `COc1cc(/C=C/c2ccccc2)oc(=O)c1`, the Potency in assay [4], in assay [5], in assay [6] and in [7] was above 92 µM in each case. Further, the values for the activity change, negative = cytotoxicity in assay [8], in [9] and in assay [10] were 1.71%, -15.2% and -9.29%, respectively. Besides, the compound was called inactive in assay [11], in assay [12], in [13] and in assay [14]. Further, the Potency entry in [15], in [16], in assay [17] and in [20] was “inactive” throughout. For the same compound, the values for the max response in assay [18] and in assay [19] were -6.81% and -23%, respectively.

Turning to `CC(=O)OC1CC2CCC1(C)C2(C)C` (stereo not given), the Potency result in assay [2] and in assay [3] was “inactive” in each case.

Take `CC(C)=CCCC(C)=CCCC(C)=CCCC=C(C)CCC=C(C)CCC=C(C)C`: the Potency entry in assay [2] and in assay [3] was “inactive” each time.

Take `Cc1ncc(COP(=O)(O)O)c(C)c1O`: the Potency result in [2] and in [3] was “inactive” in each case.

As to `CCCCCCCCCCCCCC(=O)O`, the Potency in assay [4], in [5], in assay [6] and in assay [7] was above 92 µM throughout. The activity change, negative = cytotoxicity is -4.4% in assay [8], -23% in assay [9] and 1.41% in [10]. Further, the compound was called inactive in [11], in assay [12], in assay [13] and in assay [14]. The Potency result in assay [15], in [16], in assay [17] and in [20] was “inactive” each time. In addition, the max response in [18] is 1.31% and -9.4%; in assay [19], 2.25% and -11.5%.

Turning to `COc1ccc(/C=C/c2cc(OC)cc(=O)o2)cc1`, the Potency in assay [4], in assay [5], in assay [6] and in [7] was above 92 µM in each case. Besides, the activity change, negative = cytotoxicity in assay [8] was -11.5%; in assay [9], -20.5%; in assay [10], -3.53%. Also, the outcome in [11], in assay [12], in assay [13] and in [14] was inactive. Besides, the Potency entry in assay [15], in assay [16], in assay [17] and in [20] was “inactive” throughout. For the same compound, the values for the max response in assay [18] and in assay [19] were 11.1% and -19.9%, respectively.
